Source: ChEMBL document CHEMBL3988442, “University of Dundee, Small-Polar-MMV Screening Library” (2021)

Molecular target: AMP-activated protein kinase, AMPK (Homo sapiens) (UniProt P54646+O43741+P54619+Q9UGJ0+Q9Y478+Q13131+Q9UGI9)
Assay: AMP-dependent Kinase enzyme assay. An in vitro enzyme assay that detects ADP turnover that is directly proportional to AMPK activity. This uses naive AMPK that is activated during the assay with MK-8722
Type: functional
Parameters: scale not given: direction of the effect not stated beside the values
Settings: 30 µM

| Compound | Percent Effect [%] |
| --- | --- |
| CC(C)OCCCNC(=O)CN1CCN(c2nccs2)C(C)C1 (stereo not given) | 13.6 |
| CCc1cc(NCCCNS(C)(=O)=O)nc(-c2ccccn2)n1 | -7.82 |
| Cc1ncsc1C(=O)OCCN1CCCCCC1=O | 5.73 |
| O=C(O)CCn1ccc2c(nnc3c(-c4ccc(F)cc4)cnn32)c1=O | 18.8 |
| Cc1ncsc1COC(=O)c1cccc2c1OCCO2 | 7.13 |
| CCN(CC)C(CNC(=O)c1ccc(-n2cncn2)cc1)c1ccsc1 (stereo not given) | -4.43 |
| Cc1nn(C)c(C)c1-c1ccc(=O)n(C(C)C(=O)NCc2ccco2)n1 (stereo not given) | 17.2 |
| CN(Cc1nncn1C)C(=O)c1cc(COc2ccccc2F)[nH]n1 | -9.05 |
| Cn1cc(N2CCN(c3ccc(C#N)cc3F)CC2=O)cn1 | 0.0438 |
| CC(c1nc(-c2cccnc2)no1)N(C)CCCOc1ccccc1 (stereo not given) | -4.41 |
| CC(C)(C)CN(CCO)C(=O)Nc1cccc(N2CCNC2=O)c1 | 2.19 |
| COCc1c(Cl)cccc1NC(=O)CNC(=O)C(C)(C)C | -4.63 |
| COCCNC(=O)NCc1ccc(-n2ccc(C(F)(F)F)n2)cc1 | -8.71 |
| Fc1cccc(-c2n[nH]cc2-c2nc(CN3CCOCC3)no2)c1 | 5.95 |
| O=C(c1ccncc1)N1CCCC(C2=Nc3ccccc3S(=O)(=O)N2)C1 (stereo not given) | 8.81 |
| COc1cccc(CCC(=O)Nc2c(C)nn(C)c2C)c1OC | 15.8 |
| COC(=O)C1CN(Cc2cc(F)ccc2Br)CCO1 (stereo not given) | -6.48 |
| Cc1ccc(C(=O)NCCC2CN(C3CCCC3)CCO2)c(C)c1 (stereo not given) | 4.11 |
| O=C(NCc1ccco1)N1CCC(n2cc(-c3ccccn3)nn2)CC1 | 0.674 |
| O=C1CCCN1C1CCCN(CCn2cc(Cl)cn2)C1 (stereo not given) | 7.29 |

| Compound | Percent Effect [%] |
| --- | --- |
| NCc1ccnc(Oc2ccccc2)c1 | -5.26 |
| CC(CO)NC(=O)Nc1ccc(CC#N)cc1 (stereo not given) | -1.29 |
| CCCC1(CO)CCCN(C(=O)CNC(C)=O)C1 (stereo not given) | -1.86 |
| Cc1cc(NCCNc2cccnc2)nc(-c2ccccc2O)n1 | 19.9 |
| COc1cccc2c1OCC(Cc1cc(C(=O)N3CCCC3)ccn1)C2 (stereo not given) | 5.36 |
| CC(CNC(=O)c1cnc[nH]1)Oc1ccc(Cl)cc1 (stereo not given) | 4.75 |
| CN1C(=O)c2ccc(C(=O)N(Cc3cnn(C)c3)C3CC3)cc2C1=O | 11.4 |
| Cc1ccccc1C(=O)NC[C@@H]1CCN(C(=O)c2cscn2)C[C@H]1O | 1.22 |
| CNC(=O)c1cc(NC(=O)Nc2cnn(CC(C)C)c2)ccc1F | -5.42 |
| COc1cc(CN2CC[C@@H](N3CCCCCC3)[C@H](O)C2)cc(Cl)c1OC | 13.6 |
| CN(C)CCC1CCN(c2cc(N3CCCC3CO)ncn2)CC1 (stereo not given) | -6.25 |
| CC(NC(=O)c1ccc2c(c1)COC2)c1cccc(N2CCOC2=O)c1 (stereo not given) | 5.03 |
| Cc1ncc(CNC(=O)NCC(C)Oc2ccccc2F)s1 (stereo not given) | 6.1 |
| Cc1cc(C(=O)NCCN2CCCCC2C)nn1C(C)(C)C (stereo not given) | 1.65 |
| CCc1ccc2nc(C)cc(C(=O)NC3CCC(=O)N(C)C3)c2c1 (stereo not given) | -7.18 |
| COc1cc(CN(C)[C@@H]2COC[C@H]2c2ccc(F)cc2)cc(OC)c1 | -11.5 |
| COCCCNc1ncnc2c1CCN(C(=O)CC1C=CCC1)CC2 (stereo not given) | 11.8 |
| COC(=O)C1CN(Cc2ccn(-c3ccc(F)cc3)n2)C[C@@H](C)O1 (stereo not given in full) | -6.96 |
| CCn1c(C2CCCNC2)nn(CCn2cncn2)c1=O (stereo not given) | -3.33 |
| COc1ccc(CCN(C)C(=O)c2cc(C(C)=O)c[nH]2)cc1OC | -3.69 |
